Among the data in PubChem BioAssay (EPA / NIEHS) are outcome and AC50 values, retold here.

Common to all, as to settings: mRNA level, 48 h; actives raise or lower the signal
Read-out in experiment [1]: Hypoxia-inducible factor 1-alpha (Homo sapiens) (UniProt Q16665)
Put plainly: LTEA_HepaRG_HIF1A: Life Technologies and Expression Analysis (LTEA) Assay for Hypoxia-inducible factor 1 (HIF1A) Trancription factor using HepaRG (AID 2283503).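 Further: HIF1A transcript by TaqMan qRT-PCR normalized to ACTB GAPDH and POLR2A.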 The procedure, abridged: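 HepaRG, 48 h exposure, 8-pt half-log series from 100 uM, 0.5% DMSO vehicle, duplicates. Readout: HIF1A transcript by qRT-PCR (Fluidigm array), housekeeping-normalised. Bidirectional curve fit vs DMSO baseline.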

Read-out in experiment [2]: 3-Hydroxy-3-Methylglutaryl-CoA Synthase 2 (HMGCS2), HMGCS2 (gene 3158)
Put plainly: LTEA_HepaRG_HMGCS2: Life Technologies and Expression Analysis (LTEA) Assay for 3-Hydroxy-3-Methylglutaryl-CoA Synthase 2 (HMGCS2) using HepaRG (AID 2283504). The procedure, abridged: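 Expression of HMGCS2 in human HepaRG liver cells is measured by qRT-PCR 48 h after dosing (highest 100 uM, half-log series, 0.5% DMSO). Values come from bidirectional concentration-response fitting with DMSO as baseline.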

Read-out in experiment [3]: HGF (gene 3082)
Kind of experiment: LTEA_HepaRG_HGF: Life Technologies and Expression Analysis (LTEA) Assay for Hepatocyte Growth Facto (HGF) using HepaRG (AID 2283505). The procedure, abridged:
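Gain or loss of HGF mRNA in human HepaRG liver cells after 48 h chemical exposure; eight concentrations up to 100 uM with 0.5% DMSO vehicle, quantified by TaqMan qRT-PCR.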

Read-out in experiment [4]: Insulin Like Growth Factor 1 (IGF1), IGF1 (gene 3479)
Put plainly: LTEA_HepaRG_IGF1: Life Technologies and Expression Analysis (LTEA) Assay for Insulin Like Growth Factor 1 (IGF1) using HepaRG (AID 2283506). The procedure, abridged:
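Using human HepaRG liver cells, IGF1 transcript induction or suppression is measured 48 h after dosing across eight concentrations capped at 100 uM. Values derive from bidirectional concentration-response fitting with DMSO as baseline.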

Read-out in experiment [5]: Intercellular Adhesion Molecule 1 (ICAM1), ICAM1 (gene 3383)
Kind of experiment: LTEA_HepaRG_ICAM1: Life Technologies and Expression Analysis (LTEA) Assay for Intercellular Adhesion Molecule 1 (ICAM1) using HepaRG (AID 2283507). The procedure, abridged: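 Gain or loss of transcript in HepaRG hepatic cells is quantified by qRT-PCR after 48 h chemical exposure (up to 100 uM, half-log steps), with DMSO as baseline.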

Read-out in experiment [6]: Insulin-like growth factor-binding protein 1 (IGFBP1), IGFBP1 (gene 3484)
Put plainly: LTEA_HepaRG_IGFBP1: Life Technologies and Expression Analysis (LTEA) Assay for Insulin-like growth factor-binding protein 1 (IGFBP1) using HepaRG (AID 2283508). The procedure, abridged: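 mRNA induction or loss was quantified by qRT-PCR after 48 h chemical exposure of human HepaRG cells, with 0.5% DMSO as vehicle and baseline. Concentration-response over eight points up to 100 uM.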

Read-out in experiment [7]: Interleukin 6 (IL6), IL6 (gene 3569)
Kind of experiment: LTEA_HepaRG_IL6: Life Technologies and Expression Analysis (LTEA) Assay for Interleukin 6 (IL6) using HepaRG (AID 2283509). The procedure, abridged:
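HepaRG, ~100,000 cells/well, 48 h pre-culture; serum-free induction medium; cmpd 8-pt half-log from 100 uM, 0.5% DMSO, duplicate, 48 h. Lysis in RLT, TaqMan qRT-PCR; gain or loss vs DMSO.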

Read-out in experiment [8]: Interleukin 6 Receptor (IL6R), IL6R (gene 3570)
Put plainly: LTEA_HepaRG_IL6R: Life Technologies and Expression Analysis (LTEA) Assay for Interleukin 6 Receptor (IL6R) using HepaRG (AID 2283510).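 On AC50: differentiated human HepaRG liver cells in serum-free induction medium; TaqMan qRT-PCR signal normalized to ACTB GAPDH and POLR2A housekeeping genes.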 The procedure, abridged: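 Concentration-response in human liver HepaRG cells: eight concentrations from 100 uM downward by half-logs, 48 h exposure, 0.5% DMSO vehicle. IL6R mRNA change measured by qRT-PCR and fitted in both directions relative to vehicle.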

Read-out in experiment [9]: Potassium channel subfamily K member 1 (KCNK1), KCNK1 (gene 3775)
Put plainly: LTEA_HepaRG_KCNK1: Life Technologies and Expression Analysis (LTEA) Assay for Potassium channel subfamily K member 1 (KCNK1) using HepaRG (AID 2283511). The procedure, abridged:
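Gain or loss of KCNK1 mRNA is the read-out, quantified by qRT-PCR against three housekeeping genes after 48 h chemical treatment of human HepaRG liver cells. Concentrations ran from 100 uM downward in half-log steps, vehicle 0.5% DMSO.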

Read-out in experiment [10]: Keratin 19 (KRT19), KRT19 (gene 3880)
Kind of experiment: LTEA_HepaRG_KRT19: Life Technologies and Expression Analysis (LTEA) Assay for Keratin 19 (KRT19) using HepaRG (AID 2283512). The procedure, abridged: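 Gene-expression endpoint in the human liver line HepaRG after 48 h exposure to up to 100 uM test chemical with 0.5% DMSO vehicle; KRT19 mRNA by qRT-PCR, analyzed bidirectionally versus DMSO.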

The AC50 is the midpoint of the concentration-response curve, whichever way the signal moves.

Active and inactive are the calls of the source. How the source made its calls: active means hit-call score of the fitted dose curve at least 0.9, where 1 is the maximum; inactive means score below 0.9.

Sequence of Hypoxia-inducible factor 1-alpha (Homo sapiens) (Q16665 whole entry, looked up): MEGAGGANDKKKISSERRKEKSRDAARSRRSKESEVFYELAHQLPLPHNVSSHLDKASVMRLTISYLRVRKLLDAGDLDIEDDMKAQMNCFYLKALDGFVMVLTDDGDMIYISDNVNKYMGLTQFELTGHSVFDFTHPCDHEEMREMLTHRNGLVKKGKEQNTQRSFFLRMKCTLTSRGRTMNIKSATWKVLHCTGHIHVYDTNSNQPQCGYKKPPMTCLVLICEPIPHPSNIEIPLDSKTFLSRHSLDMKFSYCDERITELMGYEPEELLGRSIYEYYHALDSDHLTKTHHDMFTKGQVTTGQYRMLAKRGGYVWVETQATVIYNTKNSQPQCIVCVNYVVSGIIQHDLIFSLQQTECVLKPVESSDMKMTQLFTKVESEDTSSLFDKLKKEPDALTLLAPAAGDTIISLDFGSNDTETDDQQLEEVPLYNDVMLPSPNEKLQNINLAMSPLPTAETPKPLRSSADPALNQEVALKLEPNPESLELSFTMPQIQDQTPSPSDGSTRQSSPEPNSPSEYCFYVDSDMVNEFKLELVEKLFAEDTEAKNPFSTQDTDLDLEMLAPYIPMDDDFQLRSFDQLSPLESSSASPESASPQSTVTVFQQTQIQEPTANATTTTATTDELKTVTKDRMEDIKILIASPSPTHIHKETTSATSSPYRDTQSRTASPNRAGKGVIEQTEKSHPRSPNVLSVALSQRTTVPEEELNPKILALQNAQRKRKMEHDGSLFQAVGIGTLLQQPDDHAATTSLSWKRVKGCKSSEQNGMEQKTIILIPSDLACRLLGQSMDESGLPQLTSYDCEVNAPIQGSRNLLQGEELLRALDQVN

`CCN(C(=O)c1cc(C)cc(OC[C@H](C)Nc2ccncc2)c1)C(C)C`: the call in experiment [1], in experiment [5], in experiment [6], in experiment [8] and in experiment [9] was inactive. Also, the AC50 in experiment [2], in experiment [3], in experiment [4] and in [7] was 33.8 µM (active) throughout.
In the case of `CC(C)(O)c1coc(S(=O)(=O)NC(=O)Nc2c3c(cc4c2CCC4)CCC3)c1`, the call in experiment [1], in [2], in [3], in [4], in experiment [5] and in experiment [6] was inactive. The compound was called inactive in experiment [7], in [8] and in experiment [9].
`CCOCCO`: the result in [1], in experiment [2], in [3], in experiment [4], in experiment [5] and in experiment [6] was inactive. For the same compound, the compound was called inactive in experiment [7], in experiment [8] and in [9].
`Cc1ccc(C)c(O)c1`: the result in [1], in experiment [2], in [3], in experiment [4], in experiment [5] and in [6] was inactive. Further, the outcome in experiment [7], in experiment [8] and in experiment [9] was inactive.
In the case of `CCC(C)(C)C(=O)O[C@H]1C[C@@H](C)C=C2C=C[C@H](C)[C@H](CC[C@@H]3C[C@@H](O)CC(=O)O3)[C@H]21`, the compound was classed as inactive in [1], in [2], in [3], in experiment [4], in experiment [5] and in experiment [6]. Besides, the compound was classed as inactive in [7], in experiment [8] and in [9].
On to `CC(C)CCCCCCCOC(=O)CCCCC(=O)OCCCCCCCC(C)C`, for which the call in experiment [1], in experiment [2], in experiment [3], in experiment [4], in experiment [5] and in [6] was inactive. Further, the compound was called inactive in experiment [7], in experiment [8] and in [9].
With `O=C(CCCCCCCCc1cccnc1)N1CCC(C=C(c2ccccc2)c2ccccc2)CC1`, the AC50 in [1] was 77.2 µM (active); in [2] it was 22.9 µM (active); in [3], 11.9 µM (active); in experiment [4], 16.5 µM (active); in experiment [5], 16.4 µM (active); in experiment [6], 28.5 µM (active). Further, the AC50 in experiment [7] was 22.6 µM (active); in experiment [8] it was 89.3 µM (active); in experiment [9], 50 µM (active). Besides, in [10], the outcome was inactive.
On to `Nc1cccc(N)c1`, for which the compound was classed as inactive in experiment [1], in experiment [2], in [3], in [4], in experiment [5] and in experiment [6]. The compound was called inactive in experiment [7], in experiment [8], in [9] and in experiment [10].
Turning to `O=C(O)CC(O)C(=O)O` (configuration not stated), the compound was classed as inactive in [1], in [2], in experiment [3], in experiment [4], in experiment [5] and in [6]. Also, the compound was called inactive in experiment [7], in experiment [8], in experiment [9] and in experiment [10].
Take `Nc1ccc(Nc2ccccc2)cc1`: the half-maximal activity concentration (AC50) is 50 µM (active) in [1], 60.9 µM (active) in experiment [2], 50 µM (active) in experiment [4] and 50 µM (active) in experiment [10]. For the same compound, the compound was classed as inactive in experiment [3], in experiment [5], in experiment [6], in experiment [7], in experiment [8] and in experiment [9].
As to `O=c1n(CC2CO2)c(=O)n(CC2CO2)c(=O)n1CC1CO1` (configuration not stated), the outcome in experiment [1], in experiment [2], in [3], in experiment [4], in experiment [5] and in experiment [6] was inactive. Also, the compound was classed as inactive in experiment [8], in experiment [9] and in [10]. Besides, in experiment [7], the AC50 was 50 µM (active).
`O=C1OC(=O)C2C3C=CC(C3)C12` (configuration not stated): the outcome in experiment [1], in experiment [2], in experiment [3], in experiment [4], in [5] and in [6] was inactive. Besides, the compound was classed as inactive in experiment [7], in [8] and in experiment [9].
As for `COc1ccc(-n2nc(C(F)F)cc2-c2ccc(S(C)=O)cc2)cc1` (configuration not stated), the compound was classed as inactive in [1], in experiment [2], in experiment [3], in experiment [4], in experiment [5] and in [6]. For the same compound, the compound was called inactive in experiment [7], in experiment [8], in experiment [9] and in experiment [10].
Consider `CC(C)CC(C)(O)C#CC(C)(O)CC(C)C` (configuration not stated), for which the compound was classed as inactive in experiment [1], in experiment [2], in experiment [3], in experiment [4], in experiment [5] and in experiment [6]. The compound was classed as inactive in [7], in experiment [8], in [9] and in experiment [10].
In the case of `CN(C)c1ccc(Cc2ccc(N(C)C)cc2)cc1`, the compound was classed as inactive in experiment [1], in experiment [3], in experiment [5], in experiment [6], in [7] and in [8]. Also, the result in experiment [9] was inactive. In addition, the AC50 in experiment [2] is 88.4 µM (active); in experiment [4], 79.2 µM (active); in experiment [10], 40.8 µM (active).
As to `CCn1nc(Cc2ccccc2)cc1C1CCN(C[C@H]2C[C@H](N(C)[C@@H](C(=O)O)C(C)C)C[C@@H]2c2cccc(F)c2)CC1`, the compound was classed as inactive in experiment [1], in experiment [3], in [7], in experiment [8] and in experiment [9]. For the same compound, the half-maximal activity concentration (AC50) was 50 µM (active) in experiment [2]; 37.7 µM (active) in [4]; 50 µM (active) in experiment [5]; 73.6 µM (active) in experiment [6]; 34.9 µM (active) in experiment [10].
On to `O=C1CCCCCN1`, for which the compound was called inactive in [1], in experiment [2], in experiment [3], in experiment [4], in [5] and in experiment [6]. The call in experiment [7], in experiment [8], in experiment [9] and in experiment [10] was inactive.
Consider `COC(=O)c1ccccc1O`, for which the compound was called inactive in [1], in experiment [2], in experiment [3], in experiment [4], in experiment [5] and in experiment [6]. For the same compound, the result in experiment [7], in [8] and in experiment [9] was inactive.
For the compound `O=C(O)CCN(C1(C(=O)NO)CCCC1)S(=O)(=O)c1ccc(Oc2ccc(F)cc2)cc1`, the result in [1], in experiment [2], in experiment [3], in experiment [4], in [5] and in [6] was inactive. Further, the call in [7], in [8], in [9] and in experiment [10] was inactive.
`O=C(NS(=O)(=O)/C=C/c1ccccc1)c1ccc(F)cc1Cl`: the outcome in experiment [1], in experiment [3], in experiment [5], in [6], in [7] and in experiment [8] was inactive. The compound was classed as inactive in experiment [9] and in experiment [10]. The AC50 is 27.9 µM (active) in [2] and 8.33 µM (active) in experiment [4].
Regarding `CCc1cc(SCc2sc(-c3ccc(C(F)(F)F)cc3)nc2CN2CCN(c3ccc(OC)cc3)CC2)ccc1OCC(=O)O`, the half-maximal activity concentration (AC50) in [1] was 91.1 µM (active); in experiment [2], 77.1 µM (active); in experiment [3], 7.66 µM (active); in experiment [4] it was 73.8 µM (active); in experiment [5], 92.9 µM (active); in experiment [6], 88.6 µM (active). Moreover, the AC50 in experiment [7] was 86 µM (active); in experiment [8] it was 26.2 µM (active); in experiment [9] it was 9.11 µM (active); in experiment [10] it was 94 µM (active).
